# PubChem BioAssay
# Activity calls are given as the source filed them.
# Experiments:
# Albumin (Bos taurus) = Albumin (Bos taurus) (UniProt P02769); test: bovine serum albumin binders on microarray, profiling panel, artefact control for SMM control protein annotation, biochemical, small-molecule microarray, Alexa647 label, 635/667 nm fluorescence (AID 1118); conditions: BSA-A647 binding, fluorescence 635 nm, higher = more signal;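 further: score merges 667 nm emission intensity and signal-to-noise per printed compound spot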
# [1] = small-molecule microarray binders of probe aXIP, primary screen, biochemical, NeuroSMM set, 635/667 nm fluorescence (AID 1119); conditions: higher = more signal, called active from +8 up or from −8 down;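 further: probe is the protein aXip251-270 applied at 1 µg/mL to compound-printed slides; binding of probe to printed compounds measured as 667 nm fluorescence plus signal to noise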
# [2] = small-molecule binders of probe aNOTCH3, primary screen, biochemical, small-molecule microarray, 635/667 nm fluorescence (AID 1120); conditions: higher = more signal;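 further: probe is a biotin-tagged antibody raised against NOTCH3 rather than NOTCH3 protein; score merges spot fluorescence near 667 nm with spot signal to noise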
# [3] = small-molecule binders of probe aNOTCH2, primary screen, biochemical, small-molecule microarray, 635/667 nm fluorescence (AID 1121); conditions: higher = more signal;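 further: score merges feature fluorescence read at 667 nm with its signal to noise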
# [4] = molecular target: Carbonic anhydrase 2 (Homo sapiens) (UniProt P00918); test: CAII small-molecule binders, profiling panel, biochemical, small-molecule microarray, Alexa647-labelled CAII (AID 1122); conditions: CAII-A647 binding fluorescence, higher = more signal
# [5] = COS7 lysate on small-molecule microarray, probe aHis, 635 nm (AID 1123); conditions: COS7 cell lysate, fluorescence, higher = more signal;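 further: z-score combines 667nm fluorescence intensity with signal-to-noise per printed compound spot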
# [6] = compound binding in COS7 lysate, probe aLAP1, primary screen, cell lysate, small-molecule microarray (AID 1124); conditions: probe aLAP1, fluorescence, higher = more signal;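 further: lysate comes from COS7 cells expressing LAP1 and is applied at 0.3 µg/mL; score merges spot fluorescence near 667 nm with signal-to-noise over triplicate slides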
# Sam68 (KHDRBS1) = test: Sam68 small-molecule binders, primary screen, biochemical, small-molecule microarray, 635 nm fluorescence (AID 1125); conditions: small-molecule microarray binding, higher = more signal;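 further: score merges 667 nm channel intensity with signal to noise over triplicate slides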
# [7] = test system: Chordin-like protein 2 (CHRDL2); test: CHRDL2 small-molecule binders, primary screen, biochemical, small-molecule microarray, 635 nm fluorescence (AID 1126); conditions: small-molecule microarray binding, fluorescence 635 nm; higher = more signal;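 further: printed compound slides probed with Chrdl2 protein at 4 µg/mL for 1 h at 4 C; score merges 667 nm emission intensity with signal to noise over three replicate slides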
# [8] = molecular target: Concanavalin-A (Canavalia ensiformis) (UniProt P02866); test: ConA small-molecule binders, primary screen, artefact control for SMM control protein annotation, biochemical, small-molecule microarray, Alexa647 label, 635 nm (AID 1127); conditions: ConA-A647 binding fluorescence, higher = more signal;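 further: z combines 667 nm emission intensity with signal-to-noise across three replicate slides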
# [9] = anti-His antibody binders, primary screen, artefact control for SMM control protein annotation, biochemical, small-molecule microarray, 635 nm fluorescence (AID 1128); conditions: anti-His Alexa647 antibody binding, higher = more signal;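 further: score merges feature fluorescence with signal-to-noise for each printed compound spot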
# [10] = test system: Human papillomavirus type 1a E7 protein (residues 1-88); test: HPV1a E7 small-molecule binders, primary screen, biochemical, small-molecule microarray, residues 1-88, 635 nm (AID 1129); conditions: small-molecule microarray binding, fluorescence 635 nm; higher = more signal
# [11] = molecular target: Focal adhesion kinase 1 (Homo sapiens) (UniProt Q05397); test: small-molecule microarray binders of FAK, primary screen, biochemical, 635/667 nm fluorescence, BSA, DTT (AID 1130); conditions: PTK2 binding, 635 nm fluorescence, higher = more signal;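 further: composite of spot emission at 667 nm and signal to noise over triplicate slides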
# [12] = test system: Fibrinogen (Alexa647-labelled); test: fibrinogen binders on compound microarrays, profiling panel, artefact control for SMM control-protein annotation, biochemical, small-molecule microarray, 635/667 nm fluorescence (AID 1131); conditions: fibrinogen-A647 binding fluorescence, higher = more signal;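 further: z-score merges 667 nm fluorescence with per-spot signal-to-noise over triplicate slides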
# [13] = molecular target: Follistatin (Homo sapiens) (UniProt P19883); test: follistatin binders on small-molecule microarrays, primary screen, biochemical, small-molecule microarray, 635/667 nm fluorescence (AID 1132); conditions: FST binding, 635 nm fluorescence, higher = more signal
# [14] = molecular target: Fibroblast growth factor 2 (Homo sapiens) (UniProt P09038); test: FGF2 binders on small-molecule microarrays, primary screen, biochemical, small-molecule microarray, 635/667 nm fluorescence (AID 1133); conditions: small-molecule microarray binding, FGF2, fluorescence 635/667; higher = more signal
# [15] = mitochondrial membrane potential change in A549 cells, profiling panel, cell-based, JC-1 fluorescence, basal, 24 h, 100 nL (AID 1138); conditions: higher = more signal;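 further: A549 lung adenocarcinoma cells under basal conditions with no added stimulus; test concentration not given here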
# Lefty1 = Lefty1 binders on small-molecule microarrays, primary screen, biochemical, small-molecule microarray, 635/667 nm fluorescence (AID 1139); conditions: small-molecule microarray binding, fluorescence 635/667; higher = more signal
# [16] = test system: wheat germ agglutinin (Triticum aestivum), Alexa647-labelled; test: wheat germ agglutinin binders on compound microarrays, profiling panel, artefact control for SMM control-protein annotation, biochemical, small-molecule microarray, 635/667 nm fluorescence (AID 1140); conditions: WGA-A647 binding, 635 nm fluorescence, higher = more signal;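 further: score merges 667 nm feature emission with signal to noise over triplicate slides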
# [17] = molecular target: Luciferin 4-monooxygenase (Photinus pyralis) (UniProt P08659); test: firefly luciferase enzyme inhibitors, primary screen, biochemical, luminescence, purified enzyme, 2006 set (AID 1141); conditions: SteadyGlo luminescence, 30 min, higher = more signal, called active from +8 up or from −8 down;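 further: cell-free assay with purified firefly luciferase at 100 ng per well in PBS; test concentration not given here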
# Chain of Luciferin 4-monooxygenase (Photinus pyralis) (P08659 whole entry, looked up): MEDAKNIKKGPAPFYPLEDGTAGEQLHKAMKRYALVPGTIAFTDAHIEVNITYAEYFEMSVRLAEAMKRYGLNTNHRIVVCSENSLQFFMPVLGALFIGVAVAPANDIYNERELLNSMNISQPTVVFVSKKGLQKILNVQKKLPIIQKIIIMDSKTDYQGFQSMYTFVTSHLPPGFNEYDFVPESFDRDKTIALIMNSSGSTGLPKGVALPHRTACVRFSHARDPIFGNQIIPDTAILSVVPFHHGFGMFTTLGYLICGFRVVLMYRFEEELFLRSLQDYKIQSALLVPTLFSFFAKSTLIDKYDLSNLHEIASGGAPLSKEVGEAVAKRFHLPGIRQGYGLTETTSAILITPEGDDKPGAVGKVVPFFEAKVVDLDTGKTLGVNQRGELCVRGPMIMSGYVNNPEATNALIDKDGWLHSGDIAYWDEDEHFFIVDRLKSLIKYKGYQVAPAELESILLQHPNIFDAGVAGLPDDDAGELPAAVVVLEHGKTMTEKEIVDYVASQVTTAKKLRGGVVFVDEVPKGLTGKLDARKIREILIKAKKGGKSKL
# Chain of Fibroblast growth factor 2 (Homo sapiens) (P09038 whole entry, looked up): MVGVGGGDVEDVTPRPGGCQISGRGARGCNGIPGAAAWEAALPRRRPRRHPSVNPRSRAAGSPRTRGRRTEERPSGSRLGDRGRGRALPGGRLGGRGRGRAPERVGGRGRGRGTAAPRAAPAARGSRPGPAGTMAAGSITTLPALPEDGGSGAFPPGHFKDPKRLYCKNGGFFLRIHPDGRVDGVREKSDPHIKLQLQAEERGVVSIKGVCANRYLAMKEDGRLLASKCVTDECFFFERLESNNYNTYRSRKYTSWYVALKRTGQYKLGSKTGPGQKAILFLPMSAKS
# Chain of Concanavalin-A (Canavalia ensiformis) (P02866 whole entry, looked up): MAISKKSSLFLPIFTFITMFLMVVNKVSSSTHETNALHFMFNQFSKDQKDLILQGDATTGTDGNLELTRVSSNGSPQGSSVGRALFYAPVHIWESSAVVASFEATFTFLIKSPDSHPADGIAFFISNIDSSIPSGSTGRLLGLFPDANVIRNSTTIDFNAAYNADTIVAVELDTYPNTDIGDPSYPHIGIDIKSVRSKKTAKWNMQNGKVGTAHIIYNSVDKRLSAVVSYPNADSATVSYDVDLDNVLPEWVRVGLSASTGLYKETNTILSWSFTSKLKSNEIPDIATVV
# Chain of Albumin (Bos taurus) (P02769 whole entry, looked up): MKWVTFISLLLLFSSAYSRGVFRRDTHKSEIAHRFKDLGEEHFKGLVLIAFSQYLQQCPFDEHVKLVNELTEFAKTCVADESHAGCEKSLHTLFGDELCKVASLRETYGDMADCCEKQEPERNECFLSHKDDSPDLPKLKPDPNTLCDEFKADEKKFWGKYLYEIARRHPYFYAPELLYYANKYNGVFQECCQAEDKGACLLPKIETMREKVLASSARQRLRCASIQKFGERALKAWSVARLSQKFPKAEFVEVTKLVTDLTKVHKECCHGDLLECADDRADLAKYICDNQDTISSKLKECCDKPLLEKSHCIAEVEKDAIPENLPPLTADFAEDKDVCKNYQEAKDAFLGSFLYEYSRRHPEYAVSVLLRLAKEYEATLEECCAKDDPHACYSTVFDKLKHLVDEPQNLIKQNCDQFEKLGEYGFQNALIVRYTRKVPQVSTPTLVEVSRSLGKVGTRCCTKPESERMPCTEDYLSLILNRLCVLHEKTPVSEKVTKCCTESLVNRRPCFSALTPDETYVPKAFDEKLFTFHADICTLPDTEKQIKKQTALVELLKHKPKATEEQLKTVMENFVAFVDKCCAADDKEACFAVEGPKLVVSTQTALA
# Chain of Follistatin (Homo sapiens) (P19883 whole entry, looked up): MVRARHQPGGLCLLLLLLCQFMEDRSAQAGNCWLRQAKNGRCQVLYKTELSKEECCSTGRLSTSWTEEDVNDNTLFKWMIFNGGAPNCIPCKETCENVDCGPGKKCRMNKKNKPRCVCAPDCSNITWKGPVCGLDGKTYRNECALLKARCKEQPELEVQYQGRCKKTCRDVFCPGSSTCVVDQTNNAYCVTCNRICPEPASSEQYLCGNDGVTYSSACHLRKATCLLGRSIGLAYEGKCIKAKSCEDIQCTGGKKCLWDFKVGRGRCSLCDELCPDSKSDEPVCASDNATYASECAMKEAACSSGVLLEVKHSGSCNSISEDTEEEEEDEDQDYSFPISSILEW
# Chain of Focal adhesion kinase 1 (Homo sapiens) (Q05397 whole entry, looked up): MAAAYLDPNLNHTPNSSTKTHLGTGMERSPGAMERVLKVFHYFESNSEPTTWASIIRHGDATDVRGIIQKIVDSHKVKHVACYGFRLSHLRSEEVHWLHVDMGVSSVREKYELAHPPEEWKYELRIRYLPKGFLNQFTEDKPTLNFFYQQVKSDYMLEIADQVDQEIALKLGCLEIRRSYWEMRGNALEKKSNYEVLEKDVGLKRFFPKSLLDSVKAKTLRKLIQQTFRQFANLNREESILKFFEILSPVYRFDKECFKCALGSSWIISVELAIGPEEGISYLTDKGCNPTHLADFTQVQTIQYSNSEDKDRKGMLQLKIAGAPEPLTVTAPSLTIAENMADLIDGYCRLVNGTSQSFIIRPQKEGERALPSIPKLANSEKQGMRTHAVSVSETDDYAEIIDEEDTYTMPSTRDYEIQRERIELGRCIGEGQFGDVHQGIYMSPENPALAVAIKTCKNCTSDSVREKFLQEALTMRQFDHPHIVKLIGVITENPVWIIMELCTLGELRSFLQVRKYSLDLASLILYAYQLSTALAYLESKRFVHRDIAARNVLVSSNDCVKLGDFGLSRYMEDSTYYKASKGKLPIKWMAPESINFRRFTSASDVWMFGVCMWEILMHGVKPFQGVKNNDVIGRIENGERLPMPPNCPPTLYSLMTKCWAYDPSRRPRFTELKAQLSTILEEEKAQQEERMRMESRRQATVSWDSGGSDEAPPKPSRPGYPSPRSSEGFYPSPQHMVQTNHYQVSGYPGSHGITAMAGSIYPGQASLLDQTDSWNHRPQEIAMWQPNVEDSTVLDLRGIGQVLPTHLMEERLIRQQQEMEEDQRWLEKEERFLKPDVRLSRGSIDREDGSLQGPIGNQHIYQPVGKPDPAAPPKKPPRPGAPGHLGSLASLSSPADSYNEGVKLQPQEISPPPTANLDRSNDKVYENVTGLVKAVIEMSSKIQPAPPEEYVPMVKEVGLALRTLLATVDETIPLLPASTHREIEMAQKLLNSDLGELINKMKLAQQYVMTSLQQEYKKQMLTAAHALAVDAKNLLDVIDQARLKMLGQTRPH
Structure (SMILES),composite z-score (Albumin (Bos taurus)),composite Z-score [1],composite z-score [2],composite z-score [3],composite z-score [4],composite z-score [5],composite z-score [6],composite z-score (Sam68 (KHDRBS1)),composite z-score [7],composite z-score [8],composite z-score [9],composite z-score [10],composite z-score [11],composite z-score [12],composite z-score [13],composite z-score [14],z-score [15],composite z-score (Lefty1),composite z-score [16],z-score [17]
O=C1O[C@H](c2ccccc2)[C@H](c2ccccc2)N2[C@H]1[C@@H](C(=O)N1CCCCCCC1)[C@]1(C(=O)Nc3ccc(C#CC4=CCCCC4)cc31)[C@H]2c1ccc(OCCO)cc1,0.833,7.2 (inactive),2.11,1.05,0.837,3.66,1.3,1.25,1.48,1.15,2.15,1.26,3.18,0.9,1.49,0.833,-1.3,1.65,1.47,-1.2 (inactive)
CCC[C@@H]1C[C@@]1(CCC)[C@@H](NS(=O)(=O)c1cccc2cccnc12)c1ccc(Cl)cc1,0.659,-0.421 (inactive),0.0496,-0.106,0.457,1.81,-0.119,0.403,-0.955,0.492,0.265,1.06,0.249,0.285,0.0155,-1.68,2.3,-0.605,0.701,0.19 (inactive)
COCCOC(=O)N1C(=O)[C@@]2(c3cc(C#CCNC(N)=O)ccc31)[C@H](C(=O)N1CCN(c3ncccn3)CC1)[C@H]1C(=O)O[C@H](c3ccccc3)[C@H](c3ccccc3)N1[C@@H]2c1ccc(OCCO)cc1,0.521,0.242 (inactive),0.185,-0.108,0.193,1.48,0.437,1.29,0.0879,1,0.549,1.12,-0.171,0.931,1.12,0.674,-1.25,0.465,0.723,-1.47 (inactive)
COC(=O)C[C@H]1O[C@]2(C(=O)N(C)c3ccccc32)[C@@H](C)[C@@H]1[Si](C)(C)F,-0.255,0.448 (inactive),-0.0584,-0.161,0.224,0.597,-0.0413,1.09,0.592,0.596,0.0783,0.608,0.26,0.209,1.18,2.03,0.435,1.33,-0.0572,-1.82 (inactive)
O=C(N1CCCCC1)[C@]1(Cc2ccccc2)N=C(c2ccc(OCCCO)cc2)O[C@@H]1c1ccccc1,0.441,-0.425 (inactive),0.096,-0.0561,0.225,1.24,0.968,1.18,-0.862,1.06,2.63,1.19,0.534,0.632,0.301,0.042,-1.62,-0.506,0.99,-0.265 (inactive)
